PTHR1 ag – PTHR1 (human) receptor agonism. HEK293 GP2 PTHR1 cells, GloSensor cAMP luminescence, 1 h. Potency, µM (top dose mostly 115 µM), most hits filed as activators. 410,000 compounds, 0.075% hits. AID 743266; note: nearly all actives have a fitted effect of over 55% in size
Target sequence (Q03431 whole entry, looked up): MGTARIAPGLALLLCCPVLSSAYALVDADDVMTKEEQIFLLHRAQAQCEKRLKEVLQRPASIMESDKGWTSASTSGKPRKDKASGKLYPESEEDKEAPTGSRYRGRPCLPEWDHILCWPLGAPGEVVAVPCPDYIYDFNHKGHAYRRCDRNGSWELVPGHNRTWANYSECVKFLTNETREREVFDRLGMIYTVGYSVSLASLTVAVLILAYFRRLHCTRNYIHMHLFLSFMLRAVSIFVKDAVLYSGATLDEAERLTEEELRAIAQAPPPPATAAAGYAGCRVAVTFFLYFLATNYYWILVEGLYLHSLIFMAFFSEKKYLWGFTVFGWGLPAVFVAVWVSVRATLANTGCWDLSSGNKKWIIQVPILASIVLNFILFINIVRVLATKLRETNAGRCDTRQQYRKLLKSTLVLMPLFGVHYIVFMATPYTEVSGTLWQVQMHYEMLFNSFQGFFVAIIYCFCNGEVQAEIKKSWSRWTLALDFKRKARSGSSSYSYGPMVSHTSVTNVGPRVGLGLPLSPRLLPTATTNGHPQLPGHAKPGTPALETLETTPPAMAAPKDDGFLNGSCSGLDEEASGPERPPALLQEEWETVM
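HEK-293-derived GP2 cells expressing PTHR1 and a GloSensor cAMP reporter, 3,000/well, plated overnight, given luciferin plus IBMX (each 0.5 mM as added) for 1 h at 37 °C, then compound for 1 h at 37 °C. Luminescence was read after 15 min at room temperature.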
BRCA1 expr act – increases BRCA1 expression; MCF7-BRCA1-FFLuc reporter, luminescence, 48 h; response scale: scaled: vehicle 0%, 10 µM genistein 100%; Potency, µM (series often up to 46.1 µM), usual class: activators; 380,000 compounds, 1.1% hits; AID 624202; note: nearly all actives have a fitted effect of over 80% in size
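First, MCF7-BRCA1-FFLuc cells (2000/well) attach for 2 h; next, compounds are pin-added and incubated 48 h at 37 °C; finally, luciferase reagent is added and luminescence read after 15 min.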
DRD3 agonist – agonists of human D3 dopamine receptor; max activation, %; P35462; 410,000 compounds, 0.58% hits; AID 652048; D3R DiscoveRx beta-arrestin cells, luminescence, 90 min; in the data active = max activation above about 30%
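Agonist-mode cell screen: cells plated at 1500/well and incubated overnight at 37 °C, then exposed to library compounds for 90 min at 37 °C. Detection reagent was added for 30–60 min at room temperature, and luminescence was read.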
RGS4 inhibitor – blocks human RGS4-accelerated GTP hydrolysis. P49798. Transcreener GDP fluorescence polarization, RGS4-accelerated GTP hydrolysis. Potency, µM (highest dose often 114 µM), most hits filed as inhibitors. 390,000 compounds, 0.039% hits. AID 504845; note: nearly all actives have a fitted effect of over 75% in size
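MLSMR compounds (23 nl, pin-transferred) preincubated 10 min at room temperature with a 500nM (2x) first reagent, then RGS4 at 900nM (2x) plus Transcreener GDP mix added; fluorescence polarization (620/688 nm) read before and after 90 min at 30 °C.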
B2AR arrestin – recruits beta-arrestin to the human beta2-adrenergic receptor; beta-arrestin recruitment to beta2AR, cell-based reporter; Potency, µM (titrated, usually from 46.1 µM), hits mostly activators; 330,000 compounds, 0.02% hits; note: nearly all actives have a fitted effect of over 65% in size
DRD3 antagonist – D3 dopamine receptor (human) antagonism. P35462. D3R cells, DiscoveRx beta-arrestin luminescence, antagonist mode; active compounds read low. max response, negative = inhibition, %. 360,000 compounds, 2.5% hits. AID 652054; in the data active = max response below about -50%; inconclusive = no clear call, values can overlap the other calls
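Cells plated overnight at 1500 cells/well, then exposed to library compounds with dopamine controls for 90 minutes at 37 degrees C. DiscoveRx reagent added for 30–60 minutes at room temperature; luminescence read, quantitative HTS format.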
Large screens that a line does not name were inactive; ! = not confirmed by another sample. Compounds with a hit are over-represented: about 3.7% of the library has one in this group of screens. Unless noted, calls come from the whole dose curve; as a rule, active = well fitted curve in the direction sought with a large enough effect; inconclusive = small, poorly fitted or top-dose-only effect, or another doubt; inactive = no such curve, though single readings can be large; an effect the other way counts as inactive or inconclusive.

CCN(CC)C(=O)Cn1cc(S(=O)(=O)CC(=O)Nc2ccc3c(c2)OCCO3)c2ccccc21	BRCA1 expr act 11.2µM
CCC(c1nnnn1C(C)(C)C)N1CCN(c2cc(Cl)ccc2C)CC1 (stereo unspecified)	DRD3 antagonist -56
CCCCCn1c(CN2CCN(c3cc(Cl)ccc3C)CC2)nc2c1c(=O)[nH]c(=O)n2C	DRD3 agonist 87
O=S(=O)(c1ccc(Cl)cc1)c1nnn2c1nc(NCc1ccc3c(c1)OCO3)c1sccc12	none (no result: BRCA1 expr act, B2AR arrestin, DRD3 antagonist)
COc1cc(CNc2ccc3[nH]c(=O)[nH]c3c2)cc(Br)c1OCc1ccc(F)cc1	DRD3 agonist 33!
COc1cc(C2CC(=O)c3cnc(NC(=O)COc4ccccc4)nc3C2)cc(OC)c1OC (stereo unspecified)	DRD3 agonist 36
Cc1ccc(NC(=O)C2CCCN2c2nn3c(=O)cc(C)nc3s2)cc1 (stereo unspecified)	none
O=C(NCc1ccccc1Cl)C1(S(=O)(=O)c2ccc(Cl)cc2)CC1	none
O=C(C1CCCCC1)N1C[C@@H](O)[C@H](n2cc(C3CC3)nn2)C[C@@H]1c1ccc(Cl)cc1	none (no result: RGS4 inhibitor, B2AR arrestin)
CC(C)c1ccc(/C=C/C(=O)Nc2nc3ccc([N+](=O)[O-])cc3s2)cc1	none
CN(C)S(=O)(=O)c1ccc(Cl)c(NC(=O)COC(=O)c2cc(-c3ccccc3)nc3ccccc23)c1	DRD3 agonist 36
O=C(Nc1c(-c2ccccc2)[nH][nH]c1=O)c1ccc2ccccc2c1	none (no result: BRCA1 expr act, RGS4 inhibitor, B2AR arrestin)
CCOC(=O)C1=C(COC(=O)CCOc2ccc(OCC)cc2)NC(=O)NC1C (stereo unspecified)	none
O=C(CSc1cn(CC(=O)N2CCOCC2)c2ccccc12)Nc1ccccc1F	none (no result: BRCA1 expr act, B2AR arrestin, DRD3 antagonist)
CC(C)(C)n1ncc2c(=O)n(CC(=O)c3ccc(Cl)cc3)cnc21	BRCA1 expr act 2.2µM
CC1(C(=O)O)CCCN(C(=O)c2ccc(F)cc2Cl)C1 (stereo unspecified)	none (no result: RGS4 inhibitor, B2AR arrestin)
O=C1C(Cl)=C(Nc2ccc3cn[nH]c3c2)C(=O)c2ccccc21	RGS4 inhibitor inconclusive, DRD3 antagonist -120
C#CCOCCOCCOCCNc1nc(N2CCN(C(=O)[C@H]([C@@H](C)CC)n3cc([C@@H](N)CC(C)C)nn3)CC2)nc(N2CCN(C(=O)[C@H](Cc3ccc(O)cc3)n3cc([C@@H](N)C(C)CC)nn3)CC2)n1 (stereo partly specified)	DRD3 antagonist -50
COc1ccc(OC)c(NC(=O)CSc2nc(=O)n(CCN(C)C)c3c2CCC3)c1	none (no result: BRCA1 expr act, B2AR arrestin, DRD3 antagonist)
O=[N+]([O-])c1ccc2nc(N3CCCC3)sc2c1	BRCA1 expr act 8.9µM
Cc1oc2cc3c(C(=O)N4CCCCC4)c(C)oc3cc2c1C(=O)N1CCCCC1	BRCA1 expr act 3.2µM
C#CCOCCOCCOCCNc1nc(N2CCN(C(=O)CCCCCCCCCCNC(=O)Cn3cc(CCCCCN)nn3)CC2)nc(N2CCN(C(=O)CCCCCCCCCCNC(=O)[C@H]([C@@H](C)CC)n3cc(CCCCN=C(N)N)nn3)CC2)n1	RGS4 inhibitor inconclusive, DRD3 antagonist -63
O=C(COc1ccc2c3c(c(=O)oc2c1)CCC3)N[C@@H](Cc1ccccc1)C(=O)O	DRD3 agonist 33.2
O=C(CC[C@H]1O[C@@H](n2cnc3c(NC(=O)c4ccccc4)ncnc32)[C@H](O)[C@@H]1O)N[C@@H](CO)Cc1c[nH]c2ccccc12	none (no result: RGS4 inhibitor, B2AR arrestin)
NC(=O)C1CCN(CC(=O)Nc2cccnc2Cl)CC1	none
CN(C)c1cccc(C(=O)NCc2ccc3c(c2)OCO3)c1	none
CC(=O)Nc1ccc2c(c1)nc(CN1CCCC1)n2C	DRD3 antagonist -50
O=C(/C=C/Nc1ccccc1)c1ccc(Oc2ncccn2)cc1	BRCA1 expr act 3.5µM
Nc1c(-c2cccc(Cl)c2)cnn1-c1cccc(C(F)(F)F)c1	none
Cc1ccccc1N1CCN(C2CCCN(C(=O)CCN3CCCO3)C2)CC1 (stereo unspecified)	none
C=CCN(c1ccccc1)S(=O)(=O)c1cccc(C(=O)NC2CCN(Cc3ccccc3)CC2)c1	DRD3 antagonist -79
CCCn1cnc2cc(NCc3cccc(OC)c3)ccc21	BRCA1 expr act 5µM
O=c1[nH]cnc2sc3c(c12)CCN(Cc1ccccc1)C3	DRD3 agonist 74
Cc1ccc([N+](=O)[O-])c2c1C(N1CC(C)OC(C)C1)C(C)(C)O2 (stereo unspecified)	none
COc1ccc(NC(=O)CSc2nnc(Cc3cccn3C)n2-c2ccc(C)cc2)cc1OC	DRD3 agonist 30
COc1cccc(CNC(=S)Nc2ccc3c(c2)c(=O)n(C)n3Cc2ccccc2)c1	none (no result: RGS4 inhibitor, B2AR arrestin)
COc1ccc(OC)c(-n2nnc(-c3nc(-c4ccc5c(c4)OCO5)no3)c2C)c1	none (no result: BRCA1 expr act, B2AR arrestin, DRD3 antagonist)
O=C1c2ccccc2C(=O)N1Nc1ccc([N+](=O)[O-])cc1[N+](=O)[O-]	DRD3 antagonist -75
CC(C)Oc1ccc(C(=O)CCN2CCOCC2)cc1	none (no result: B2AR arrestin)
c1csc(Cc2nn3c(-c4n[nH]c5c4CCC5)nnc3s2)c1	DRD3 antagonist -61.5
CCOc1ccc(CCn2c(-c3ccco3)nc3ccccc3c2=O)cc1OCC	DRD3 agonist 36
O=C(COC(=O)/C=C/c1ccc(C(F)(F)F)cc1)NC1CC1	DRD3 antagonist -64
Cc1ccc(C(=O)Nc2ccc(N3CCN(C)CC3)cc2)cc1	BRCA1 expr act 1.3µM
O=C(NCCCN1CCCC1)C1CCN(C(=O)c2cc3sccc3n2Cc2ccc(F)cc2)CC1	DRD3 antagonist -52
Cc1ccc(C)c(Nc2cc(C)nc3ccccc23)c1	none (no result: B2AR arrestin)
O=C1CN(C(=S)Nc2ccccc2Cl)CCN1	PTHR1 ag inconclusive, DRD3 agonist 45
Cc1ccc2[nH]c3c(c2c1)CCN(C)C3	PTHR1 ag inconclusive, DRD3 antagonist -60
Cc1nc2ccccn2c(=O)c1NC(=O)c1ccccc1Cl	PTHR1 ag inconclusive (no result: BRCA1 expr act, B2AR arrestin, DRD3 antagonist)
CCCn1cc(S(=O)(=O)c2ccccc2)c(=O)c2cc(F)c(N3CCCC3)cc21	none (no result: BRCA1 expr act, B2AR arrestin, DRD3 antagonist)
Cc1ccc(-c2nn(C)c(=O)c3ccccc23)cc1CN1CCCCC1	none
CC(C)CCN(C(=O)Nc1ccc(Cl)c(Cl)c1)C1CCN(C(C)C)CC1	none (no result: BRCA1 expr act, B2AR arrestin, DRD3 antagonist)
COc1cc(/C=C/c2ccnc3ccccc23)cc(OC)c1OC	none (no result: PTHR1 ag, DRD3 agonist, RGS4 inhibitor, B2AR arrestin, DRD3 antagonist)
Cn1c(CN2CCCC2)nc2cc(NC(=O)Nc3ccccc3)ccc21	BRCA1 expr act 11µM, DRD3 antagonist -103
CCOC(=O)c1c(C)[nH]c(/C(C)=N/NC(=O)c2cccnc2)c1C	none (no result: RGS4 inhibitor, B2AR arrestin)
O=C(Cn1c(=O)n(-c2ccc(F)cc2)c(=O)c2sc3ccccc3c21)N1CCCC1	none (no result: B2AR arrestin, DRD3 antagonist)
Cc1ccc(-c2cnn(-c3cccc([N+](=O)[O-])c3)c2N)cc1	BRCA1 expr act 5.6µM
COc1ccc(C(=O)NC2CC2)cc1OC1CCN(Cc2ccccc2)CC1	none
Cc1cc(N2CCN(c3ccccc3)CC2)nc(-c2ccccc2O)n1	none
CCN(CC)S(=O)(=O)c1ccc2c(c1)nc(CN(C)C(=O)Nc1ccc(F)cc1)n2C	none (no result: B2AR arrestin, DRD3 antagonist)
C=CC[C@@H](CC(=O)N[C@@H](CO)Cc1ccccc1)C(=O)NC[C@H](OC(=O)[C@@H](CC=C)Cc1ccc(F)cc1)c1ccccc1	DRD3 agonist 53
c1ccc(COc2ccc(-c3csnn3)cc2)cc1	BRCA1 expr act 5.6µM, DRD3 antagonist -61
O=C(O)c1ccccc1CSc1nc2ccccc2o1	BRCA1 expr act 8.91µM
CCOc1ccc(CNC(=O)CN2N=C(c3ccccc3)CCC2=O)cc1OC	DRD3 agonist 50 (no result: BRCA1 expr act, B2AR arrestin, DRD3 antagonist)
C[C@@H]1Cn2cnc(C(=O)N[C@@H](C)c3ccccc3)c2C(=O)N1	none (no result: RGS4 inhibitor, B2AR arrestin)
O=C(CSc1nnc(-c2ccccn2)n1Cc1ccccc1)N1CCOCC1	none
C[C@@H]1[C@H]2[C@@H](O[C@@H]3O[C@H](CO)[C@@H](O)[C@H](O)[C@H]3O)OC=C(C(=O)O)[C@H]2C[C@@H]1O	DRD3 agonist 43
CCCN1CCC(N2CCN(c3cccc(C(F)(F)F)c3)CC2)CC1	DRD3 antagonist inconclusive
Cc1nc2nc(CNC(=O)c3cccc(F)c3)nn2c(C)c1CCC(=O)Nc1ccc(F)cc1	none (no result: BRCA1 expr act, B2AR arrestin, DRD3 antagonist)

Assay outcomes from PubChem.
